The structures appear in SMILES notation. Results filed as inconclusive are left out. Activity calls are given as the source filed them. How the source made its calls: active means hit-call score of the fitted dose curve at least 0.9, where 1 is the maximum; inconclusive means response in the unintended direction; inactive means score below 0.9.

Consider 24 molecules from PubChem BioAssay (EPA / NIEHS).

The target in assay [1] is human Neuropeptide Receptor Y1 (NPY1), NPY1R (gene 4886) (UniProt P25929). Kind of assay: NVS_GPCR_hNPY1: NovaScreen (NVS) G Protein-Coupled Receptor Assay for human Neuropeptide Receptor Y1 (NPY1) (AID 2283276). The method in brief:
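Cell-free radioligand binding using receptor extracted from SK-N-MC cells, 1 h incubation, filter-based scintillation counting. Primary screen single concentration 25 uM in duplicate; actives followed in concentration series. Loss of bound signal scored versus DMSO.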

In assay [2] the target is D(1A) dopamine receptor (Homo sapiens) (UniProt P21728). Kind of assay: NVS_GPCR_hDRD1: NovaScreen (NVS) G Protein-Coupled Receptor Assay for human Dopamine Receptor D1 (DRD1) (AID 2283269). The essentials:
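Cell-free competition with radioligand, filter-trapped and scintillation-counted 1 h post-dose, using HEK293-derived human D1 preparation. Duplicate single-point testing at 25 uM first, then concentration series for actives; DMSO served as baseline, loss-of-signal scored.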

For assay [3], the target named is human Neurokinin, NK2 Receptor, TACR2 (gene 6865) (UniProt P21452). Kind of assay: NVS_GPCR_hNK2: NovaScreen (NVS) G Protein-Coupled Receptor Assay for human Neurokinin, NK2 Receptor (AID 2283278).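 Further: actives reduce bound radioligand signal relative to DMSO baseline.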 The method in brief: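 Cell-free radioligand binding using receptor protein extracted from CHO cells; readings taken 4 hours after chemical dosing by filter-based scintillation counting. Primary screen ran single concentration (25 uM) in duplicate; actives followed up in concentration series, loss-of-signal versus DMSO baseline.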
human Neurokinin, NK2 Receptor, TACR2 (gene 6865), sequence (P21452 whole entry, looked up): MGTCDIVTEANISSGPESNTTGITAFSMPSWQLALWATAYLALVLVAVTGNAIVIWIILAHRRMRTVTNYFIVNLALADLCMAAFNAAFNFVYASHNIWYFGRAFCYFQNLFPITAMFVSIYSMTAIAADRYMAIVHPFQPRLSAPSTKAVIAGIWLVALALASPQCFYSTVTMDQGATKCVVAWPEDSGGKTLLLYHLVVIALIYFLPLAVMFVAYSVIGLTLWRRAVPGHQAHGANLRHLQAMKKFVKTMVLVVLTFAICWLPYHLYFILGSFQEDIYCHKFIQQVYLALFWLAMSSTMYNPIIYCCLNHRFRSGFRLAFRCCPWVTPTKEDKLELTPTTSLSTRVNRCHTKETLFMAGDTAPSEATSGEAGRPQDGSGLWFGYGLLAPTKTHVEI

Assay [4] deals with human Opioid Receptor Delta 1 (Opiate D1), OPRD1 (gene 4985) (UniProt P41143). Kind of assay: NVS_GPCR_hOpiate_D1: NovaScreen (NVS) G Protein-Coupled Receptor Assay for human Opioid Receptor Delta 1 (Opiate D1) (AID 2283280). The method in brief: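 Radioligand displacement on membranes from CHO cells expressing the receptor, read by filter scintillation counting 1 h after dosing. Duplicate single-point screen at 25 uM, then concentration series for actives; loss of signal versus DMSO.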
human Opioid Receptor Delta 1 (Opiate D1), OPRD1 (gene 4985), sequence (P41143 whole entry, looked up): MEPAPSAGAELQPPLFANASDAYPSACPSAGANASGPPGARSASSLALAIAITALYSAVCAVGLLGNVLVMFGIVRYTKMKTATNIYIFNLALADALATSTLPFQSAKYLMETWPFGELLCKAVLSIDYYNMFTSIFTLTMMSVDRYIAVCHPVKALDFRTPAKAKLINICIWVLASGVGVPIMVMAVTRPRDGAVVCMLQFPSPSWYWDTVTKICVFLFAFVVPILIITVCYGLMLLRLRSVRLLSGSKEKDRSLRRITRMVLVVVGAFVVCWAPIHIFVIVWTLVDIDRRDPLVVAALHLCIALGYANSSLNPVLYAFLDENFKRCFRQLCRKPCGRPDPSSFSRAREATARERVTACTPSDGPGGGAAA

For assay [5], the target named is human Thromboxane A2 Receptor (TXA2), TBXA2R (gene 6915) (UniProt P21731). Kind of assay: NVS_GPCR_hTXA2: NovaScreen (NVS) G Protein-Coupled Receptor Assay for human Thromboxane A2 Receptor (TXA2) (AID 2283282).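 Further: actives reduce bound radioligand signal relative to DMSO baseline.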 The method in brief:
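Screening ran at 25 uM in duplicate, with concentration series for confirmed actives. Each test measures radioligand binding to human platelet protein after 1 h, cell-free, using filter-based scintillation detection of signal loss relative to DMSO.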

Assay [6] concerns the target Neuropeptide Y receptor type 2 (Homo sapiens) (UniProt P49146). Kind of assay: NVS_GPCR_hNPY2: NovaScreen (NVS) G Protein-Coupled Receptor Assay for human Neuropeptide Receptor Y2 (NPY2) (AID 2283277). The method in brief: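 Radioligand binding on membranes extracted from SK-N-MC cells, cell-free, read 1 h after dosing by filter-based scintillation counting. Loss of signal vs DMSO. Primary screen in duplicate at 25 uM; actives followed up in concentration-response up to 50 uM.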

Assay [7] deals with Muscarinic acetylcholine receptor M3 (Homo sapiens) (UniProt P20309). Kind of assay: NVS_GPCR_hM3: NovaScreen (NVS) G Protein-Coupled Receptor Assay for human Muscarinic, M3 Receptor (AID 2283272). The method in brief: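 Radioligand displacement binding on human M3 receptor in CHO-derived membranes, 1 h incubation, filter-based scintillation counting. Primary screen in duplicate at 25 uM; actives followed up in concentration series; loss of signal versus DMSO.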
Muscarinic acetylcholine receptor M3 (Homo sapiens), sequence (P20309 whole entry, looked up): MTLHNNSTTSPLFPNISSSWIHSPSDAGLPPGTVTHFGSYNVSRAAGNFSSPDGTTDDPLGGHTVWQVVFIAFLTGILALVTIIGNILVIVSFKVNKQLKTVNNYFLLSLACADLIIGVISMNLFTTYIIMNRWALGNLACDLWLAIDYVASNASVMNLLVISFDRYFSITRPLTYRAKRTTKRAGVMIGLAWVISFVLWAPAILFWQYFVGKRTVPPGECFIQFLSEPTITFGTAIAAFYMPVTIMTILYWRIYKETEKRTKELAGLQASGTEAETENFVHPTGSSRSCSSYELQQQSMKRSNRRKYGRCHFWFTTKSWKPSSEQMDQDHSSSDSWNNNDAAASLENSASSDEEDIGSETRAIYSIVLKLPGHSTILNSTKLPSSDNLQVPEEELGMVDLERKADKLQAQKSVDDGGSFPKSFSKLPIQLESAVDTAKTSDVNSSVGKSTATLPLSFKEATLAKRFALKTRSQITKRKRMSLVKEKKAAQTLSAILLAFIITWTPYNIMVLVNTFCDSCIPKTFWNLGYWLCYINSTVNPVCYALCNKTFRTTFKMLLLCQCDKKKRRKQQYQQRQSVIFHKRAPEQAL

Assay [8] addresses human Muscarinic, M4 Receptor, CHRM4 (gene 1132) (UniProt P08173). Kind of assay: NVS_GPCR_hM4: NovaScreen (NVS) G Protein-Coupled Receptor Assay for human Muscarinic, M4 Receptor (AID 2283274). The essentials:
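Cell-free radioligand displacement using CHO-derived human M4 receptor protein, 1 h after dosing; bound radioactivity by filtration and scintillation counting. Primary screen single 25 uM duplicate, actives followed in concentration series.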

In assay [9] the target is Muscarinic acetylcholine receptor M5 (Homo sapiens) (UniProt P08912). Kind of assay: NVS_GPCR_hM5: NovaScreen (NVS) G Protein-Coupled Receptor Assay for human Muscarinic, M5 Receptor (AID 2283275). The essentials:
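Radioligand displacement on CHO-derived membrane preparations, 1 h, filter-based scintillation counting. Single-concentration duplicate screen at 25 uM; hits (e.g. 30% inhibition) retested in singleton concentration-response up to 50 uM. Loss of binding fitted versus DMSO.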

The target of assay [10] is mouse Cholecystokinin, CCK1 Receptor (CCKA), Cckar (gene 12425) (UniProt O08786). Kind of assay: NVS_GPCR_mCCKAPeripheral: NovaScreen (NVS) G Protein-Coupled Receptor Assay for mouse Cholecystokinin, CCK1 Receptor (CCKA) (AID 2283285). The method in brief: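 Radioligand competitive displacement on mouse pancreatic membranes, 2 h incubation; filter-based scintillation counting, loss of signal versus DMSO. Single-concentration screen at 25 uM in duplicate, actives retested in concentration-response up to 50 uM.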

Assay [11] deals with human Histamine 1 Receptor (H1), HRH1 (gene 3269) (UniProt P35367). Kind of assay: NVS_GPCR_hH1: NovaScreen (NVS) G Protein-Coupled Receptor Assay for human Histamine 1 Receptor (H1) (AID 2283268). The method in brief: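 Cell-free radioligand displacement at human H1 receptor, 1 h, filter scintillation counting; primary screen 25 uM in duplicate, hits in concentration series; loss of binding fitted vs DMSO.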

The target of assay [12] is Muscarinic acetylcholine receptor M1 (Homo sapiens) (UniProt P11229). Kind of assay: NVS_GPCR_hM1: NovaScreen (NVS) G Protein-Coupled Receptor Assay for human Muscarinic, M1 Receptor (AID 2283270). The method in brief: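 Cell-free radioligand displacement using membrane protein extracted from CHO cells, read by filter-based scintillation counting 1 h after dosing. Loss of bound signal fitted versus DMSO; primary screen single concentration 25 uM in duplicate, actives followed by concentration series.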

For assay [13], the target named is human Leukotriene B4 Receptor 1 (LTB4-BLT1), LTB4R (gene 1241) (UniProt Q15722). Kind of assay: NVS_GPCR_hLTB4_BLT1: NovaScreen (NVS) G Protein-Coupled Receptor Assay for human Leukotriene B4 Receptor 1 (LTB4-BLT1) (AID 2283271). The method in brief:
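Radioligand displacement binding on receptor extracted from human neutrophils, cell-free, 1 h after dosing; filter-based scintillation counting. Primary screen in duplicate at 25 uM, actives retested in concentration-response up to 50 uM; loss of signal versus DMSO.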

In assay [14] the target is human Purinergic Receptor P2Y, P2RY1 (gene 5028) (UniProt P47900). Kind of assay: NVS_GPCR_hPY2: NovaScreen (NVS) G Protein-Coupled Receptor Assay for human Purinergic Receptor P2Y (AID 2283281). The method in brief: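 Cell-free radioligand binding using U937-derived protein, 1 h after dosing, filter-based scintillation counting. Screened in duplicate at 25 uM; actives rerun as concentration-response up to 50 uM; loss of signal versus DMSO.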
human Purinergic Receptor P2Y, P2RY1 (gene 5028), sequence (P47900 whole entry, looked up): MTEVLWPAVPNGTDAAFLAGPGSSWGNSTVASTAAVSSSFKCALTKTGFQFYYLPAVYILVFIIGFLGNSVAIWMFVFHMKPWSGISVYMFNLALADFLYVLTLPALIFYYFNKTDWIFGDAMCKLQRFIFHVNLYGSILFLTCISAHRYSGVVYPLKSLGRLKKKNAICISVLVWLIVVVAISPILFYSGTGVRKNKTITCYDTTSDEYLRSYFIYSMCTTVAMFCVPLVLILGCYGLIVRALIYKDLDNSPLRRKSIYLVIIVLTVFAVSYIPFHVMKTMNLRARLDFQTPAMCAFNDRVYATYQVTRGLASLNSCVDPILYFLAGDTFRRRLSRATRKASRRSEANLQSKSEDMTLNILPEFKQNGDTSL

For assay [15], the target named is human Orphanin, Opioid Related Nociceptin Receptor 1 (ORL1), OPRL1 (gene 4987) (UniProt P41146). Kind of assay: NVS_GPCR_hORL1: NovaScreen (NVS) G Protein-Coupled Receptor Assay for human Orphanin, Opioid Related Nociceptin Receptor 1 (ORL1) (AID 2283283). The method in brief:
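Filter-based radioligand displacement with receptor extracted from HEK293 cells, read 1 hour after dosing by scintillation counting. Duplicate single-point screen at 25 uM; qualifying chemicals then run in concentration-response to 50 uM, analysed relative to DMSO.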

Assay [16] addresses Muscarinic acetylcholine receptor M2 (Homo sapiens) (UniProt P08172). Kind of assay: NVS_GPCR_hM2: NovaScreen (NVS) G Protein-Coupled Receptor Assay for human Muscarinic, M2 Receptor (AID 2283273). The essentials:
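Radioligand displacement on human M2 receptor membranes from CHO cells, 1 h incubation, filtration with scintillation counting. Primary screen in duplicate at 25 uM; actives retested in concentration series; loss of signal fitted versus DMSO.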

Assay [17] deals with human Endothelin Receptor Type B (ETB), EDNRB (gene 1910) (UniProt P24530). Kind of assay: NVS_GPCR_hETB: NovaScreen (NVS) G Protein-Coupled Receptor Assay for human Endothelin Receptor Type B (ETB) (AID 2283267). The method in brief: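 Human astrocytoma cell membranes; radioligand competitive binding read by filter scintillation counting 4 hours after dosing. Single-concentration duplicate screen at 25 uM, then singleton concentration-response up to 50 uM; loss of signal versus DMSO.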

Assay [18] concerns the target rat Serotonin, 5-Hydroxytryptamine Receptor 1 (5HT1), Non-Selective Binding, Htr1a (gene 24473) (UniProt P19327). Kind of assay: NVS_GPCR_r5HT1_NonSelective: NovaScreen (NVS) G Protein-Coupled Receptor Assay for rat Serotonin, 5-Hydroxytryptamine Receptor 1 (5HT1), Non-Selective Binding (AID 2283286). The essentials:
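Rat cortical membranes, radioligand displacement, 1 h incubation, read by filter scintillation. Primary screen in duplicate at 25 uM. Hits (e.g. ≥30% inhibition) went to concentration-response up to 50 uM, fitted as loss of binding versus DMSO.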

Muscarinic acetylcholine receptor M5 (Homo sapiens), sequence (P08912 whole entry, looked up): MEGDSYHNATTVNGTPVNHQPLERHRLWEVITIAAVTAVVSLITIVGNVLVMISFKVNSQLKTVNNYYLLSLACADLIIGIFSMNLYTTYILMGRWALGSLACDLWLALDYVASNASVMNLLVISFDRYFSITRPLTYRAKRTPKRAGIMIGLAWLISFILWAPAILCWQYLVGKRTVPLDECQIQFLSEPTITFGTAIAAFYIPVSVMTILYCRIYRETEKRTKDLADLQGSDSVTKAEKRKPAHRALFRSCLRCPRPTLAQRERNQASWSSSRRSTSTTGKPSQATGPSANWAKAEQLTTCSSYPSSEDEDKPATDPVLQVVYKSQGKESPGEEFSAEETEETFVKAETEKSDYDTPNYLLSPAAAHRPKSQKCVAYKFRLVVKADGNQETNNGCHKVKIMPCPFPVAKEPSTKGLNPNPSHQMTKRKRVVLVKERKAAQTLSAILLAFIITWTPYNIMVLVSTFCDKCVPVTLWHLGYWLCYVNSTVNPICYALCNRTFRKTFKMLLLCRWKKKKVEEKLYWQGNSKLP
human Thromboxane A2 Receptor (TXA2), TBXA2R (gene 6915), sequence (P21731 whole entry, looked up): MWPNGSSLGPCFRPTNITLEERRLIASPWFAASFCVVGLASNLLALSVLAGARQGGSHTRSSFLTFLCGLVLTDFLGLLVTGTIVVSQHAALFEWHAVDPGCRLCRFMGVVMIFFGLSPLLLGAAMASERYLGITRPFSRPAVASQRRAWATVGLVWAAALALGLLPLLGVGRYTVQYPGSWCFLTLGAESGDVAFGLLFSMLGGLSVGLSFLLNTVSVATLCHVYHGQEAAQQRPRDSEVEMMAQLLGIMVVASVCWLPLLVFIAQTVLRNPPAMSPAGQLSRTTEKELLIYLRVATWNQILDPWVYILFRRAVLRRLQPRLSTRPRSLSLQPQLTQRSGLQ
rat Serotonin, 5-Hydroxytryptamine Receptor 1 (5HT1), Non-Selective Binding, Htr1a (gene 24473), sequence (P19327 whole entry, looked up): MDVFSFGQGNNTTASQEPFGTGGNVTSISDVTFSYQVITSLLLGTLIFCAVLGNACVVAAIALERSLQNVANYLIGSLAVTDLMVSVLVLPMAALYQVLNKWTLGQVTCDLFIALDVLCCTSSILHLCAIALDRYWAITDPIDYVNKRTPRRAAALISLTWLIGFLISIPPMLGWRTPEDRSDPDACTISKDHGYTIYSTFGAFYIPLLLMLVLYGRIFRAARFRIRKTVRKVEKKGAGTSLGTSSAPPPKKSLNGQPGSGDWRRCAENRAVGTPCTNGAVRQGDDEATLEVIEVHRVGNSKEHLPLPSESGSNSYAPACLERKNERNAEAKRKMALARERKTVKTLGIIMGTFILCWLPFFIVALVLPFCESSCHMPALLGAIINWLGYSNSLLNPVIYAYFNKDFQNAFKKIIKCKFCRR
D(1A) dopamine receptor (Homo sapiens), sequence (P21728 whole entry, looked up): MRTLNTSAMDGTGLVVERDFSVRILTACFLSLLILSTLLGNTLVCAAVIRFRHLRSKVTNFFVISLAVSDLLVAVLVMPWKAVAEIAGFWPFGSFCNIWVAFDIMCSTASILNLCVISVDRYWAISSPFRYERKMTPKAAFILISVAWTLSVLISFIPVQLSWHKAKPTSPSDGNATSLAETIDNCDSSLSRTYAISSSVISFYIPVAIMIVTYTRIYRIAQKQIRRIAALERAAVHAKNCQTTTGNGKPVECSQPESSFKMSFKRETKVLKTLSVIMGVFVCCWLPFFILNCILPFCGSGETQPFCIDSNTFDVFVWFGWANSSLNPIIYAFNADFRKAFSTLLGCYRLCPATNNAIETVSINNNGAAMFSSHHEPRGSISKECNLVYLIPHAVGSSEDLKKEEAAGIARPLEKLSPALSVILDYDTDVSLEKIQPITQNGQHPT
Muscarinic acetylcholine receptor M2 (Homo sapiens), sequence (P08172 whole entry, looked up): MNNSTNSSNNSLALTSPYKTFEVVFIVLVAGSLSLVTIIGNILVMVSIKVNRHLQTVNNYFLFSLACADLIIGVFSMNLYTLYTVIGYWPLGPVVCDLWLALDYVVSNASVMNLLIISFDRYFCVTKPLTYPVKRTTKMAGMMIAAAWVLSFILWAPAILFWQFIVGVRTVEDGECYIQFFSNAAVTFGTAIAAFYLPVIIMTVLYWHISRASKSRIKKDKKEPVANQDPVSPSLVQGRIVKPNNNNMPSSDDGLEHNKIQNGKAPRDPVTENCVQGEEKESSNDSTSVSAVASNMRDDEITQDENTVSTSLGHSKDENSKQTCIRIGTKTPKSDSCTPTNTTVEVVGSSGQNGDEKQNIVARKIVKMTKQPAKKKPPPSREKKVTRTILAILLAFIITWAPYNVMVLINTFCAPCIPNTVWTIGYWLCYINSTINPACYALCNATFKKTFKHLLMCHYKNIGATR
human Muscarinic, M4 Receptor, CHRM4 (gene 1132), sequence (P08173 whole entry, looked up): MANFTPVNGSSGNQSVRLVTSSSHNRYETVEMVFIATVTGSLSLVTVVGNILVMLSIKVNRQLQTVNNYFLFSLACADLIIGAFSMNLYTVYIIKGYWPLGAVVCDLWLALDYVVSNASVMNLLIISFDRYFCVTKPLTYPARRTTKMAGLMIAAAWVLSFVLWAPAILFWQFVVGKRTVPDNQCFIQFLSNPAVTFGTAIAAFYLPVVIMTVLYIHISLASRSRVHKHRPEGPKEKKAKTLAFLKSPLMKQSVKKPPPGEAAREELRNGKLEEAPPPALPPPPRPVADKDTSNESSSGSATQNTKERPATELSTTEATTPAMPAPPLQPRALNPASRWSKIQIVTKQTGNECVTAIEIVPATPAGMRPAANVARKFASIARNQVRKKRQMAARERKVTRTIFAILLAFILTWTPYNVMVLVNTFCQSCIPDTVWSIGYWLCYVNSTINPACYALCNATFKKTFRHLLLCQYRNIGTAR
Neuropeptide Y receptor type 2 (Homo sapiens), sequence (P49146 whole entry, looked up): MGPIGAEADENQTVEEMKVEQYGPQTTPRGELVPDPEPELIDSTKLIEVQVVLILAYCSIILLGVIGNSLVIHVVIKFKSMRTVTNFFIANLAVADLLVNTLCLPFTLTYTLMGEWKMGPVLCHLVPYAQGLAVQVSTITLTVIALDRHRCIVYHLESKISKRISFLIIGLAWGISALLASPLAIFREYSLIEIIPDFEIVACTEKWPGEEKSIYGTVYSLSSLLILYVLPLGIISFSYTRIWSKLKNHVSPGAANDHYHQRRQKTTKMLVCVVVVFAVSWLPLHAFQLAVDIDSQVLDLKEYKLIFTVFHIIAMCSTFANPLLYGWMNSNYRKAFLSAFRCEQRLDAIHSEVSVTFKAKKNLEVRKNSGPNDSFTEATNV

For orientation: AC50 means the concentration at which the activity in the assay is half-maximal. Consider `CC(=O)Oc1ccccc1C(=O)O`, for which the AC50 in assay [1] is 4.96 µM (active).

Take `COc1ccc(S(=O)(=O)N2C(=O)[C@@](c3ccccc3OC)(N3C[C@H](O)C[C@H]3C(=O)N(C)C)c3cc(Cl)ccc32)c(OC)c1`: the call in [2], in [4] and in [5] was inactive. The concentration at half-maximal activity (AC50) in [3] is 9.61 µM (active).

Take `CCCCCCOCCO`: the call in [6] was inactive.

Consider `C=CCOC(=O)c1ccccc1C(=O)OCC=C`, for which the AC50 in [7] is 36.7 µM (active).

Turning to `CN1CCN(Cc2cc(-c3ccc4[nH]c(=O)oc4c3)co2)[C@@H](c2ccc(F)cc2)C1`, the half-maximal activity concentration (AC50) in assay [2] is 5.7 µM (active); in assay [8] it was 26.7 µM (active); in [9], 14.8 µM (active); in assay [3] it was 35.4 µM (active).

For `Oc1ccc2ccccc2c1N=Nc1ccccc1`, in assay [3], the result was inactive.

As to `COc1cc(-c2nc(NC(=O)c3cc4cc(C)cc(C)c4n3CC(=O)O)sc2CCC2CCCCC2)c(OC)cc1Cl`, the AC50 is 15.9 µM (active) in assay [3] and 0.178 µM (active) in assay [10]. The outcome in assay [5] was inactive.

With `CCCCC(CC)COC(=O)CC(C(=O)OCC(CC)CCCC)S(=O)(=O)O` (configuration not stated), the concentration at half-maximal activity (AC50) was 35.5 µM (active) in assay [11]; 7.29 µM (active) in assay [2]; 34.6 µM (active) in assay [12]; 25 µM (active) in [13]; 39.4 µM (active) in assay [7]; 37.6 µM (active) in assay [8]. In addition, the half-maximal activity concentration (AC50) in [9] was 18 µM (active); in assay [3] it was 35.7 µM (active); in assay [4], 10.3 µM (active); in assay [14], 7.46 µM (active); in assay [5], 8.9 µM (active); in [15], 15.9 µM (active).

For the molecule `Cc1oc(-c2ccccc2)nc1CCOc1cccc2c1ccn2CCC(=O)O`, in assay [5], the AC50 was 1.33 µM (active).

In the case of `Oc1ccc2c(c1)OC[C@@H](N1CCC(O)(c3ccc(F)cc3)CC1)[C@H]2O`, the result in assay [2], in [12] and in assay [16] was inactive. Also, the AC50 in [9] was 16 µM (active).

Turning to `Nc1ccc2c(c1)C(=O)c1ccccc1C2=O`, the outcome in assay [16] was inactive. Besides, the half-maximal activity concentration (AC50) in [4] is 38.4 µM (active).

On to `NCC1(Cc2noc(=O)[nH]2)CCCCC1`, for which the molecule was called inactive in [17].

As to `Nc1nc(N)c2nc(CNc3ccc(C(=O)N[C@@H](CCC(=O)O)C(=O)O)cc3)cnc2n1`, the concentration at half-maximal activity (AC50) in assay [2] is 38.9 µM (active); in [16] it was 40.7 µM (active). For the same molecule, the molecule was classed as inactive in assay [6] and in assay [4].

As for `COCCOC[C@H](CC1(C(=O)NC2CCC(C(=O)O)CC2)CCCC1)C(=O)Oc1ccc2c(c1)CCC2` (some centres not stated), the result in assay [15] and in [18] was inactive.

In the case of `Cc1c(C(=O)O)c(O)cc2c1C(=O)c1c(O)c([C@@H]3O[C@H](CO)[C@@H](O)[C@H](O)[C@H]3O)c(O)c(O)c1C2=O`, the molecule was called inactive in assay [7], in [16], in assay [8] and in [18].

Turning to `CCc1c(C(=O)NN2CCCCC2)nn(-c2ccc(Cl)cc2Cl)c1-c1ccc(Br)cc1`, the result in assay [3] and in [4] was inactive.

For `CC(C)(C)c1cc(O)c(C(C)(C)C)cc1O`, in assay [5], the outcome was inactive.

`COc1cc(S(=O)(=O)O)c(C)cc1N=Nc1c(O)ccc2cc(S(=O)(=O)O)ccc12`: the concentration at half-maximal activity (AC50) in assay [2] is 35.3 µM (active); in assay [16], 36.1 µM (active); in assay [9], 31.4 µM (active); in assay [4], 30 µM (active); in assay [18], 17.1 µM (active). In addition, the outcome in [7] and in assay [8] was inactive.

For the molecule `O=C(O)CCCCC(=O)O`, the result in [14] was inactive.

With `CC1(C)CC(N=C=O)CC(C)(CN=C=O)C1` (configuration not stated), the molecule was called inactive in assay [2] and in [4]. Moreover, the figures for the AC50 in [16] and in assay [8] were 0.367 µM (active) and 2.94 µM (active), respectively.

As to `CCCc1cc(=O)[nH]c(=S)[nH]1`, the result in assay [3] was inactive.

For `CC1=C(/C=C/C(C)=C/C=C/C(C)=C/CO)C(C)(C)CCC1`, the outcome in assay [2] and in assay [3] was inactive.

On to `CNCc1cc(F)ccc1Oc1ccc(Cl)c(Cl)c1`, for which the AC50 in assay [16] and in [8] was 25 µM (active) each time. In assay [5], the call was inactive.

`Cc1cccc(Nc2cc(Cl)nc(SCC(=O)O)n2)c1C`: the AC50 in assay [5] was 5.03 µM (active).
